# Laboratory results published in PMC7862700, “An all-to-all approach to the identification of sequence-specific readers for epigenetic DNA modifications on cytosine”.
# Key:
# Assay in all cases: DAPPL (digital affinity profiling via proximity ligation, sequencing); 10 mM Tris-HCl pH 7.5, 50 mM NaCl, 1 mM DTT, 4% glycerol, room temperature, 30 min; GST-TFs on glutathione beads, 16-mer random dsDNA library, 0.1% formaldehyde crosslink after washing; high values mean tight binding
# Settings in all cases: protein: recombinant; tags: N-terminal GST; dsDNA, one strand shown
# FLI1 = target: T1, FLI1 (Homo sapiens, UniProt Q01543 1-452)
# T1 sequence: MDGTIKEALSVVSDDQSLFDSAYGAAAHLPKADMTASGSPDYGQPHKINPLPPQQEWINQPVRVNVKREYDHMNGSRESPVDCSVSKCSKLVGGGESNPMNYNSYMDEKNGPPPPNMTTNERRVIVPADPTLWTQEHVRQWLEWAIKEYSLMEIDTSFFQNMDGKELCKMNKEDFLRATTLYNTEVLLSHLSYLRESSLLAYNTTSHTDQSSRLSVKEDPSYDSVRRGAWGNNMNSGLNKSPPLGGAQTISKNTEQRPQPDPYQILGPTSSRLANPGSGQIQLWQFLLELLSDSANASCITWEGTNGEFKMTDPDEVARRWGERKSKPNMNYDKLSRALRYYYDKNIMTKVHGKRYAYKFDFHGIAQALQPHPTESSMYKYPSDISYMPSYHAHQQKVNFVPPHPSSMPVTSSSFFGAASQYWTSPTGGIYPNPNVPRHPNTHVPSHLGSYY
# Outline: (§1)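 Sequencing on an Illumina NextSeq500 followed washing, crosslinking with 0.1% formaldehyde, proximity ligation (BsaI/T4 ligase, 1 h, 37 °C) and PCR amplification of pools that had been incubated for 30 min at room temperature with 200 nmole of a random double-stranded 16-mer DNA library in Tris/NaCl/DTT/glycerol buffer. Each pool held DNA-barcoded human transcription factors, expressed in yeast as GST fusions and captured on glutathione beads, plus a tag-only sample. Binding signal is a hexamer's read frequency for a factor divided by its frequency in the tag-only sample.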
# ELK1 = target: T2, ELK1 (Homo sapiens, UniProt P19419 1-428)
# T2 sequence: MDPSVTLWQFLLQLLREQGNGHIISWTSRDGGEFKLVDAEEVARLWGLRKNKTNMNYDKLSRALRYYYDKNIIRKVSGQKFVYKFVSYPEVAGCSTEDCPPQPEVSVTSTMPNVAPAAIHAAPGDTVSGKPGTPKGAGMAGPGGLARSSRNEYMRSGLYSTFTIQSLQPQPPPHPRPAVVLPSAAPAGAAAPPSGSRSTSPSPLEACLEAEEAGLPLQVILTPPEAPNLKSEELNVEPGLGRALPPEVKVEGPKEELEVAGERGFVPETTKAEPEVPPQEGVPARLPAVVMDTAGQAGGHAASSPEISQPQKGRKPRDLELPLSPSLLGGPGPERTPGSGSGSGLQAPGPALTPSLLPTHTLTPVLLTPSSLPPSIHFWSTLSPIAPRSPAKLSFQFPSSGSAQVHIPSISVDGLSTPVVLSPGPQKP
# Outline: as §1
# GABPA = target: T3, GABPA (Homo sapiens, UniProt Q06546 1-454)
# T3 sequence: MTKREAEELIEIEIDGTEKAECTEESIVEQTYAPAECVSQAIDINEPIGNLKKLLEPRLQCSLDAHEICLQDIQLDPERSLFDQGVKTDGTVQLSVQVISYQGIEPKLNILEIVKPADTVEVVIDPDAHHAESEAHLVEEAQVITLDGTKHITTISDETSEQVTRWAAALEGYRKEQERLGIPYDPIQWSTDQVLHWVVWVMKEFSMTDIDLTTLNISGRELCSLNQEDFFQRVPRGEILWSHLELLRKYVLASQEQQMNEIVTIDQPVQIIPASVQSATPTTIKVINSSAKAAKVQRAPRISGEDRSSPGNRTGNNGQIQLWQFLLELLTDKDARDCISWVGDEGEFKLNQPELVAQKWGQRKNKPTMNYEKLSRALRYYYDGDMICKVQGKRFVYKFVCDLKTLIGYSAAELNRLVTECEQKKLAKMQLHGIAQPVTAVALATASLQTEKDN
# Outline: as §1
# ERG = target: T4, ERG (Homo sapiens, UniProt P11308 1-479)
# T4 sequence: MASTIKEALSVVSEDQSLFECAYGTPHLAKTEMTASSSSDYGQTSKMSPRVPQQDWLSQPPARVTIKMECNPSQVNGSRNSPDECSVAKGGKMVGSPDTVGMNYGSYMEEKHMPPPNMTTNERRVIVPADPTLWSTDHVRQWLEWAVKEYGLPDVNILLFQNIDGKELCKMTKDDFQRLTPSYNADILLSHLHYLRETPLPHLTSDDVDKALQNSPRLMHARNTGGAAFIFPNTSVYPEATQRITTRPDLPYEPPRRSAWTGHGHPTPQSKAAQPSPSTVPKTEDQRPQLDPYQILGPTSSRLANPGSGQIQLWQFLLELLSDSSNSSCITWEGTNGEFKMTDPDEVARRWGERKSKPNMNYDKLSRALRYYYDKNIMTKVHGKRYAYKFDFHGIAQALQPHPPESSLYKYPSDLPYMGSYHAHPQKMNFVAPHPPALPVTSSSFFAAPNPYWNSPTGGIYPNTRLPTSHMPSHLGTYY
# Outline: as §1
# ELF1 = ELF1 (Homo sapiens, UniProt P32519 1-619)
# Outline: as §1
# EHF = target: T5, EHF (Homo sapiens, UniProt Q9NZC4 1-300)
# T5 sequence: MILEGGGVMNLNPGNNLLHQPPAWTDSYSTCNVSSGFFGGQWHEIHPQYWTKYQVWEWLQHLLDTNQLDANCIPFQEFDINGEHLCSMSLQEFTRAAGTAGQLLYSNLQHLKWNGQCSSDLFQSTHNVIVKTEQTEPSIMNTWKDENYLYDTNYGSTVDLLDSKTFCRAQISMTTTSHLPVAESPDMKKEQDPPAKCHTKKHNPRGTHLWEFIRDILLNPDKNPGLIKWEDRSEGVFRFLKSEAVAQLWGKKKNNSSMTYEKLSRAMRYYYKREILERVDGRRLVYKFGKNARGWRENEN
# Outline: as §1
# SPI1 = SPI1 (Homo sapiens, UniProt P17947 1-270)
# Outline: as §1
# SPIB = SPIB (Homo sapiens, UniProt Q01892 1-262)
# Outline: as §1
# ELK3 = target: T6, ELK3 (Homo sapiens, UniProt P41970 1-407)
# T6 sequence: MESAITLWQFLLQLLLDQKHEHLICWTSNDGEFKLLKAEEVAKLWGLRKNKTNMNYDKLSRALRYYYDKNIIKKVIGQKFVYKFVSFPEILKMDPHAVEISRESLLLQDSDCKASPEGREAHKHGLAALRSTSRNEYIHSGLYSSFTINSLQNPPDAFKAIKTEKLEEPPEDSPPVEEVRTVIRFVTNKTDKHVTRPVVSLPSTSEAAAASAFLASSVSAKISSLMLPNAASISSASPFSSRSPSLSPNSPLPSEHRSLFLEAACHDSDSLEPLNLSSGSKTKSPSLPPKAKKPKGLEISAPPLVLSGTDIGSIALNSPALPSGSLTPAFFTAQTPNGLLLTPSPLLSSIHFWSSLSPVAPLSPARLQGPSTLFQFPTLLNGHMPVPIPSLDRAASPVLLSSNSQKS
# Outline: as §1
# Chain of SPIB (Q01892 whole entry): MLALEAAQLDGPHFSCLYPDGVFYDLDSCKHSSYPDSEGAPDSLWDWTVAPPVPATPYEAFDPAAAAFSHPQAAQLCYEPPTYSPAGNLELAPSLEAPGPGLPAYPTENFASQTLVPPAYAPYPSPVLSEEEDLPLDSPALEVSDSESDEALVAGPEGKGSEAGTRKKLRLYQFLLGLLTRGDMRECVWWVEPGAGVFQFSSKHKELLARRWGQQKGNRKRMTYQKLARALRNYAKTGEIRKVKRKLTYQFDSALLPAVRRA
# Chain of ELF1 (P32519 whole entry): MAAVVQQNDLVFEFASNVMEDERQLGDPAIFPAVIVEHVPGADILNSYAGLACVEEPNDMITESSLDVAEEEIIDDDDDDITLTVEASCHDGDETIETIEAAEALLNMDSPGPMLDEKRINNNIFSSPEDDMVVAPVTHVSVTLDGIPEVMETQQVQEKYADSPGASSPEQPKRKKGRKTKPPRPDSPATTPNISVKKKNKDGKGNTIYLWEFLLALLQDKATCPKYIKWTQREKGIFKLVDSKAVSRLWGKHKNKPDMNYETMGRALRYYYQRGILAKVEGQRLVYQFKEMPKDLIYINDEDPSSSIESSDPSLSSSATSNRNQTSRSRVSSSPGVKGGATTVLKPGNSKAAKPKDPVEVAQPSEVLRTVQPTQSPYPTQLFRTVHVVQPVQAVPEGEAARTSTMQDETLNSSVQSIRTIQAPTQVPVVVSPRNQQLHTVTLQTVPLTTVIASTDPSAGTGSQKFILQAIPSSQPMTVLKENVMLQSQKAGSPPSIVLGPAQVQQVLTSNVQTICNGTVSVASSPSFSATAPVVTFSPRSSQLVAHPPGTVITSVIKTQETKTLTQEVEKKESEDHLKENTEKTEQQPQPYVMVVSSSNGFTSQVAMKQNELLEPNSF
sequence,measurement,setting,value
TGGCTA,binding signal,FLI1,"1.15 fold enrichment (6-mer frequency, TF over GST control)"
same,binding signal,ELK1,"1.23 fold enrichment (6-mer frequency, TF over GST control)"
same,binding signal,GABPA,"1.24 fold enrichment (6-mer frequency, TF over GST control)"
same,binding signal,ERG,"1.17 fold enrichment (6-mer frequency, TF over GST control)"
same,binding signal,ELF1,"1.22 fold enrichment (6-mer frequency, TF over GST control)"
same,binding signal,EHF,"1.19 fold enrichment (6-mer frequency, TF over GST control)"
same,binding signal,SPI1,"1.2 fold enrichment (6-mer frequency, TF over GST control)"
same,binding signal,SPIB,"1.31 fold enrichment (6-mer frequency, TF over GST control)"
same,binding signal,ELK3,"1.14 fold enrichment (6-mer frequency, TF over GST control)"
